The source of these data is PubChem BioAssay.

Assay [1] can be described thus: antimalarial activity against Dd2 strain (AID 2302;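 active = growth inhibition above 50% at the single 2 µM test dose, taken to imply half-maximal potency below 2 µM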;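 also: 0% = DMSO untreated growth and 100% = chloroquine plus artemisinin killed control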). As to conditions: P. falciparum Dd2 in RBCs, LDH growth readout, 72 h; at 2 µM; stronger effect = higher value.
The nature of assay [2]: HepG2 cytotoxicity, primary screen, cytotoxicity control for P. falciparum antimalarial project, cell-based, ATP luminescence (AID 2303;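 active = inhibition above 50%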;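 also: 0% = DMSO wells and 100% = digitonin-killed cells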). As to conditions: HepG2 viability, 24-48 h, at 10 µM, stronger effect = higher value.
Assay [3] has as its target L-lactate dehydrogenase (Plasmodium falciparum (isolate CDC / Honduras)) (UniProt Q27743). Put plainly: PfLDH activity inhibition – cell lysate, 3D7 strain, counter-screen for P. falciparum growth inhibition project (AID 2304).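 Also: 0% = vehicle and 100% = reference inhibitor.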 As to conditions: P. falciparum 3D7 crude extract, LDH APAD/NBT absorbance; at 2 µM; stronger effect = higher value.
Assay [4] is described as follows: inhibition of 3D7 malaria parasite growth – strain 3D7 (AID 2306).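 Also: 0% = DMSO wells and 100% = chloroquine plus artemisinin control wells.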 As to conditions: P. falciparum 3D7 erythrocytic growth, LDH absorbance, 72 h; at 2 µM; stronger effect = higher value.
The target of assay [5] is Calcium-dependent protein kinase 1 (Plasmodium falciparum (isolate 3D7)) (UniProt P62344). Put plainly: PfCDPK1 kinase inhibitors, biochemical, TCAMS library (AID 1159585; cut-off not given, nearly all actives have IC50 up to about 0.98 µM;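 also: inhibitors leave more ATP so luminescence rises with inhibition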). Particulars: recombinant PfCDPK1, Kinase-Glo ATP depletion luminescence.
For assay [6], the target named is Plasmodium falciparum protein kinase 6 (PK6, PF3D7_1337100) (UniProt Q8IDW1). The assay can be described thus: PfPK6 kinase inhibitors, biochemical, TCAMS library (AID 1159586). Particulars: recombinant PfPK6, Kinase-Glo ATP depletion luminescence.
The target in assay [7] is Protein kinase 7 (PK7), Plasmodium falciparum 3D7 (PF3D7_0213400) (UniProt Q7YTF7). Put plainly: inhibition of Plasmodium PK7 catalytic activity – biochemical, TCAMS antimalarial set, Kinase-Glo luminescence (AID 1159587). As to conditions: recombinant PfPK7, Kinase-Glo ATP depletion luminescence.
Assay [8] addresses Calcium-dependent protein kinase 4 (Plasmodium falciparum (isolate 3D7)) (UniProt Q8IBS5). Put plainly: PfCDPK4 kinase inhibitors, biochemical, TCAMS library (AID 1159588; cut-off not given, nearly all actives have IC50 up to about 0.91 µM). Particulars: recombinant PfCDPK4, Kinase-Glo ATP depletion luminescence.

Values without a mark were called inactive. For some of these results: Results with a measured potency or affinity are listed apart. Activity calls are given as the source filed them. Unless noted, no rule for the calls is given here.

Sequence of Calcium-dependent protein kinase 1 (Plasmodium falciparum (isolate 3D7)) (P62344 whole entry, looked up): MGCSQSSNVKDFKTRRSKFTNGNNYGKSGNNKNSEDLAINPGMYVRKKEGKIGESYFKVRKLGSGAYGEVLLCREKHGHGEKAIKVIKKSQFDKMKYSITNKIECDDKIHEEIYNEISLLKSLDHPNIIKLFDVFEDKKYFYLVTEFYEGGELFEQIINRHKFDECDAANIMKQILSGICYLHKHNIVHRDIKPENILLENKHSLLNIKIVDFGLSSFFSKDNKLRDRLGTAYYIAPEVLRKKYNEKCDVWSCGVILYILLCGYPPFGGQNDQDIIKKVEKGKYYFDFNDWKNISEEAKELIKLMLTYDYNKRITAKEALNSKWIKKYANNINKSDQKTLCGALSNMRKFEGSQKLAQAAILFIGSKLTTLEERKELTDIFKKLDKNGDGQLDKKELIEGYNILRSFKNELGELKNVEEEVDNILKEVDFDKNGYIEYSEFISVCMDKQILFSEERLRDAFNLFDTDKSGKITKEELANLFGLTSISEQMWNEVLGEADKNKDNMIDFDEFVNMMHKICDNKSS
Sequence of Plasmodium falciparum protein kinase 6 (PK6, PF3D7_1337100) (Q8IDW1 1-305): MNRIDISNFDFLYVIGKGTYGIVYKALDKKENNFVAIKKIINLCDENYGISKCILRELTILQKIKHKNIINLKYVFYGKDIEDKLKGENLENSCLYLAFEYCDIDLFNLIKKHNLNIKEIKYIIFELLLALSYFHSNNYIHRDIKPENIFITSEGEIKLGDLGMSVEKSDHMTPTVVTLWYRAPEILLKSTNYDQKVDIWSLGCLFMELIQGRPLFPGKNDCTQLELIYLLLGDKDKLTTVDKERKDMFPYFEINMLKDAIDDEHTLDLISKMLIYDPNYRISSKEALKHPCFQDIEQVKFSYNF
Sequence of Calcium-dependent protein kinase 4 (Plasmodium falciparum (isolate 3D7)) (Q8IBS5 whole entry, looked up): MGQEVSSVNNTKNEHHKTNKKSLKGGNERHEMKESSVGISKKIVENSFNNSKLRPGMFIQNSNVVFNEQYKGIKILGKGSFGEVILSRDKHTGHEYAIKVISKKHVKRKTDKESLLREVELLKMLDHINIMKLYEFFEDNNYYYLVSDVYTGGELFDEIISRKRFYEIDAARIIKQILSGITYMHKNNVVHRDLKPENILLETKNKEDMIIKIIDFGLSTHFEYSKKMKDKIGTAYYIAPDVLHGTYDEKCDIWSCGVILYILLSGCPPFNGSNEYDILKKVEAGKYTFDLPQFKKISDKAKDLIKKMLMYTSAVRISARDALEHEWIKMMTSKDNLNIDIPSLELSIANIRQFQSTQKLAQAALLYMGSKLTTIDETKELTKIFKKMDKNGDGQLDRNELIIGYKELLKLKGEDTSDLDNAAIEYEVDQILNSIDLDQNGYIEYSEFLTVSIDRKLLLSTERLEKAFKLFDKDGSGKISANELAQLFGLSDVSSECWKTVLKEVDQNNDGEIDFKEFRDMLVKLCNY
Sequence of L-lactate dehydrogenase (Plasmodium falciparum (isolate CDC / Honduras)) (Q27743 whole entry, looked up): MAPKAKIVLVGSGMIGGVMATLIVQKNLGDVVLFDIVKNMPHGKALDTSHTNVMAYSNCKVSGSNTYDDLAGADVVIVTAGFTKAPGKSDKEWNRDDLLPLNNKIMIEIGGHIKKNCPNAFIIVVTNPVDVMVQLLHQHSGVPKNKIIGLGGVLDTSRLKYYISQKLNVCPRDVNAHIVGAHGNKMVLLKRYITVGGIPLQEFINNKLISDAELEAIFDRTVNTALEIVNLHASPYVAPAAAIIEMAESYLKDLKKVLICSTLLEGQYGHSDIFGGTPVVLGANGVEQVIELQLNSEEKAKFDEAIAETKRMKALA
Sequence of Protein kinase 7 (PK7), Plasmodium falciparum 3D7 (PF3D7_0213400) (Q7YTF7 1-343): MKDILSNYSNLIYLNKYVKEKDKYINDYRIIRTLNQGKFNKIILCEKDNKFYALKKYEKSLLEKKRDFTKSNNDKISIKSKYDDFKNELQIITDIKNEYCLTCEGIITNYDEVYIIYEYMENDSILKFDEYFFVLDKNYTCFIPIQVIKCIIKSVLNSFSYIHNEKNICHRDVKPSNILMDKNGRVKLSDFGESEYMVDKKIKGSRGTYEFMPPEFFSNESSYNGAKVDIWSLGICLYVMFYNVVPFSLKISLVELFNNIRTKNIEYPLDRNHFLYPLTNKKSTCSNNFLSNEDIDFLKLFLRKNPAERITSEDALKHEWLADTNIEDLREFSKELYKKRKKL

Turning to `O=C(NCCc1ccc(Cl)c(Cl)c1)[C@@H]1CCCN1C(=O)c1ccc(O)c(-c2cccc(C(F)(F)F)c2)c1`, the results for the growth inhibition in assay [1] and in assay [4] were 82% (active) and 97% (active), respectively. Also, the values for the inhibition in assay [2] and in assay [3] were 0% and -7%, respectively. Moreover, the result in assay [5], in assay [6], in assay [7] and in assay [8] was inactive.

As for `CCCN1CCN(CCCCNc2c3ccccc3nc3ccccc23)CC1`, the growth inhibition in assay [1] is 0%; in assay [4], 100% (active). In addition, the inhibition was 34% in assay [2] and -8% in assay [3]. Also, the result in assay [5], in assay [6], in assay [7] and in assay [8] was inactive.

As to `COc1cccc(C2CCN(CCN3CCC(CNC(=O)c4ccc(-c5ccc(C(F)(F)F)cc5)cc4)CC3)CC2)c1`, the results for the growth inhibition in assay [1] and in assay [4] were 42% and 100% (active), respectively. The inhibition in assay [2] was 41%; in assay [3] it was -2%. Moreover, the outcome in assay [5], in assay [6], in assay [7] and in assay [8] was inactive.

With `COc1ccc(-c2onc(C(F)(F)F)c2-c2ccc(Br)cc2)c(O)c1`, the growth inhibition in assay [1] is 77% (active); in assay [4], 99% (active). Also, the results for the inhibition in assay [2] and in assay [3] were 7% and 4%, respectively. In addition, the result in assay [5], in assay [6], in assay [7] and in assay [8] was inactive.

Take `COc1cccc(C2C(C(=O)Nc3ccccc3)=C(C)N=c3s/c(=C\c4ccc(O)cc4)c(=O)n32)c1` (centres undefined): the growth inhibition in assay [1] and in assay [4] was 97% (active) in each case. For the same compound, the inhibition is 15% in assay [2] and 6% in assay [3]. The result in assay [5], in assay [6], in assay [7] and in assay [8] was inactive.

Take `COc1ccc(OC)c2c1C[C@@H]1NC[C@H]2c2c(OC)ccc(OC)c21`: the figures for the growth inhibition in assay [1] and in assay [4] were 3% and 99% (active), respectively. Besides, the inhibition was 2% in assay [2] and 1% in assay [3]. Besides, the outcome in assay [5], in assay [6], in assay [7] and in assay [8] was inactive.

In the case of `O=C(N[C@@H](Cc1ccccc1)C(=O)NC1CCCCCC1)c1ccc(O)c(-c2ccc(Cl)c(Cl)c2)c1`, the growth inhibition was 99% (active) in assay [1] and 92% (active) in assay [4]. For the same compound, the inhibition in assay [2] was -6%; in assay [3], -9%. Besides, the outcome in assay [5], in assay [6], in assay [7] and in assay [8] was inactive.

Regarding `COc1cc(C=NNc2nc(Nc3ccccc3)nc(Nc3ccccc3)n2)ccc1OCc1ccccc1[N+](=O)[O-]`, the growth inhibition in assay [1] was 18%; in assay [4], 98% (active). Further, the inhibition in assay [2] is 8%; in assay [3] it was 3%. In addition, the result in assay [5], in assay [6], in assay [7] and in assay [8] was inactive.

For the compound `CCN(CC)CCN(Cc1ccc(-c2ccc(C(F)(F)F)cc2)cc1)C(=O)Cn1nc(-c2ccc(C(F)(F)F)cc2)ccc1=O`, the results for the growth inhibition in assay [1] and in assay [4] were 83% (active) and 100% (active), respectively. Besides, the inhibition is 44% in assay [2] and -2% in assay [3]. Moreover, the outcome in assay [5], in assay [6], in assay [7] and in assay [8] was inactive.

On to `CC(Cc1ccc(Cl)cc1)Nc1nc(NC2CCCC2)nc(N2CCC(C#N)(c3ccccc3)CC2)n1` (centres undefined), for which the growth inhibition in assay [1] was 95% (active); in assay [4] it was 99% (active). The inhibition is 15% in assay [2] and -6% in assay [3]. Further, the result in assay [5], in assay [6], in assay [7] and in assay [8] was inactive.

As to `Cc1[nH]cnc1Cc1ccc2c(c1O)c1ccccc1n2C`, the growth inhibition in assay [1] is 16%; in assay [4], 90% (active). Moreover, the values for the inhibition in assay [2] and in assay [3] were 9% and -2%, respectively. Also, the result in assay [5], in assay [6], in assay [7] and in assay [8] was inactive.

Regarding `CC(C)c1sc(N2CCCCC2)nc1C(=O)Nc1ccc(F)cc1C(F)(F)F`, the growth inhibition in assay [1] was 98% (active); in assay [4] it was 100% (active). The inhibition in assay [2] was -1%; in assay [3], 0%. In addition, the outcome in assay [5], in assay [6], in assay [7] and in assay [8] was inactive.

As to `N#Cc1cncc(-c2nc3c(N4CCC(N5CCCC5)CC4)cccc3n2CCNCc2ccccc2)c1`, the growth inhibition in assay [1] is 58% (active); in assay [4], 100% (active). Besides, the values for the inhibition in assay [2] and in assay [3] were 3% and -2%, respectively. Also, the result in assay [5], in assay [6], in assay [7] and in assay [8] was inactive.

For `CCC/C=C/c1c(CNCCCNc2cc(=O)c3ccccc3[nH]2)sc(CC)c1Br`, the growth inhibition in assay [1] is 71% (active); in assay [4] it was 88% (active). Further, the results for the inhibition in assay [2] and in assay [3] were 8% and -1%, respectively. The result in assay [5], in assay [6], in assay [7] and in assay [8] was inactive.

As to `C[C@H]1CN(Cc2cccc(-c3cc(CNC(=O)c4cccc(CN5CCN(C/C=C/c6ccccc6)CC5)c4)ccc3F)c2)CCN1`, the growth inhibition in assay [1] is 46%; in assay [4], 98% (active). Further, the inhibition in assay [2] is 98% (active); in assay [3], -2%. Also, the outcome in assay [5], in assay [6], in assay [7] and in assay [8] was inactive.

On to `O=C(NCC1CCN(Cc2ccc3c(c2)OCCO3)C1)c1cc(-c2cccc(C(F)(F)F)c2)cs1` (centres undefined), for which the growth inhibition in assay [1] is 1%; in assay [4], 101% (active). Besides, the inhibition in assay [2] was 31%; in assay [3] it was 4%. Moreover, the result in assay [5], in assay [6], in assay [7] and in assay [8] was inactive.

Consider `O=C(Nc1cccc(-c2nn3ncccc3c2-c2ccnc(Nc3cccnc3)n2)c1)c1c(F)cccc1F`, for which the growth inhibition in assay [1] is 70% (active); in assay [4] it was 96% (active). Further, the inhibition was 5% in assay [2] and -2% in assay [3]. Moreover, the outcome in assay [5], in assay [6], in assay [7] and in assay [8] was inactive.

Take `Cc1nc(Nc2ccc(C)c(Cl)c2)c2c(C)noc2n1`: the growth inhibition in assay [1] is 72% (active); in assay [4], 94% (active). For the same compound, the inhibition in assay [2] and in assay [3] was 0% throughout. For the same compound, the outcome in assay [5], in assay [6], in assay [7] and in assay [8] was inactive.

For `O=C1C(c2ccccc2)=C(Nc2ccc([N+](=O)[O-])cc2)c2ccccc21`, the results for the growth inhibition in assay [1] and in assay [4] were 73% (active) and 95% (active), respectively. Also, the inhibition in assay [2] and in assay [3] was -2% in each case. Moreover, the outcome in assay [5], in assay [6], in assay [7] and in assay [8] was inactive.

Turning to `COc1ccc2nc(C)cc(Nc3ccc(Oc4ccc(Cl)cc4)c(Cl)c3)c2c1`, the values for the growth inhibition in assay [1] and in assay [4] were 100% (active) and 101% (active), respectively. In addition, the inhibition in assay [2] was 48%; in assay [3] it was -2%. The outcome in assay [5], in assay [6], in assay [7] and in assay [8] was inactive.

With `CS(=O)(=O)c1ccc(-c2cc(C(F)(F)F)nc(N[C@@H]3CCCC[C@H]3OCc3ccccc3)n2)cc1`, the figures for the growth inhibition in assay [1] and in assay [4] were 99% (active) and 100% (active), respectively. In addition, the inhibition in assay [2] was 8%; in assay [3] it was 5%. Moreover, the outcome in assay [5], in assay [6], in assay [7] and in assay [8] was inactive.

Regarding `CC(COc1ccc2c(c1)OC(C)(C)CC2c1ccccc1)NCC(O)c1cccc(Cl)c1` (centres undefined), the growth inhibition in assay [1] is 96% (active); in assay [4], 98% (active). Further, the inhibition is 1% in assay [2] and 3% in assay [3]. Besides, the outcome in assay [5], in assay [6], in assay [7] and in assay [8] was inactive.

On to `COc1ccc2nccc([C@@H](O)CN3CCC(NCc4cc5c(Cl)cccc5[nH]4)CC3)c2c1`, for which the growth inhibition is 74% (active) in assay [1] and 101% (active) in assay [4]. Further, the figures for the inhibition in assay [2] and in assay [3] were 40% and 1%, respectively. In addition, the outcome in assay [5], in assay [6], in assay [7] and in assay [8] was inactive.
